For 30 compounds, binding response (% of control) results are on record in PubChem BioAssay AID1529 (NMMLSC, 2009).

About 4,200 (1.4%) of roughly 290,000 compounds were called active. The entries come from a sample that favours actives as a whole. Values without a mark were called inactive.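 Rule for the calls: active = binding response more than 3 SD above or below the average of its plate-row segment, actives on both sides; inconclusive = wells at one plate position flagged as instrument error; inactive = the rest.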

Chain of Mitogen-activated protein kinase kinase kinase 3 (Homo sapiens) (Q99759 whole entry, looked up): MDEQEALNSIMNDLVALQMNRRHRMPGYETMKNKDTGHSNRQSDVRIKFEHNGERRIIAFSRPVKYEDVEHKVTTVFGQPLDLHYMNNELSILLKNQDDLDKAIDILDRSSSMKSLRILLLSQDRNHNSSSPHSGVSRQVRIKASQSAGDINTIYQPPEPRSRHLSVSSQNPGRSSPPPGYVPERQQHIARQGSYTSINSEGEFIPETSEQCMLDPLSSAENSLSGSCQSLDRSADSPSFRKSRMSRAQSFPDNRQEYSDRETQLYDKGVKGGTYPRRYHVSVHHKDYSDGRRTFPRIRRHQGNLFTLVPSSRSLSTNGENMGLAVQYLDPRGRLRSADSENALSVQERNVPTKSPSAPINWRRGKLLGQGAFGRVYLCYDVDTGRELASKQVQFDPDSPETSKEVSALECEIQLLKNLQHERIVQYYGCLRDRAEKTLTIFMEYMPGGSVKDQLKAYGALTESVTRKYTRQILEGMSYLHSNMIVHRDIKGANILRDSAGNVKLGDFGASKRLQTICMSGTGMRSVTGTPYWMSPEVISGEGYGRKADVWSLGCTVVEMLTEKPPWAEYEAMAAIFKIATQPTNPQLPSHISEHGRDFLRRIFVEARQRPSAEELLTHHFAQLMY

The assay has as its target Mitogen-activated protein kinase kinase kinase 3 (Homo sapiens) (UniProt Q99759). Briefly: compounds raising or lowering MEK5 association with MEKK3 PB1 – biochemical, wildtype MEKK3, multiplex bead flow cytometry, Alexa488-MEK5, primary screen (AID 1529).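 Note: Alexa488 bead fluorescence after subtracting the streptavidin-only scavenger bead signal.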 To be noted: bead-based flow cytometry, Alexa488-MEK5 binding to MEKK3; at 10 µM; actives lie on both sides. On the technique in general: A flow cytometer gives signals particle by particle.
In the case of `Cc1ccc(N2C(=O)NC(=O)C(CCc3ccncc3)(Cc3cccc(Cl)c3Cl)C2=O)cc1` (stereo not given), the binding response (% of control) was 138% (active).

As to `CCOc1ccc(CN(CCCl)CCCl)cc1C(=O)OC`, the binding response (% of control) is 111%.

Take `O=C(COC(=O)c1ccccc1)Nc1ccc(Cl)cc1C(=O)c1ccccc1`: the binding response (% of control) was 131% (active).

On to `O=C1NC(=O)C(CCc2ccccn2)(Cc2cccc(Cl)c2Cl)C(=O)N1c1ccc(Br)cc1` (stereo not given), for which the binding response (% of control) was 89%.

In the case of `Fc1ccc(N2CCN(Cc3ccc4c(c3)OCO4)CC2)cc1`, the binding response (% of control) is 98%.

For `COC(=O)C1=C(c2ccccc2)C[C@@H]2CC[C@H]1N2C(=O)N1CCCCC1`, the binding response (% of control) was 102%.

Consider `O=C(CCNS(=O)(=O)c1ccccc1)Nc1ccc(Cl)cc1C(=O)c1ccccc1`, for which the binding response (% of control) was 107%.

Turning to `NCC(O)c1ccc(O)cc1` (stereo not given), the binding response (% of control) was 74% [inhibitor] (active).

On to `CNCC(O)c1cc(F)c(OCc2ccccc2)c(OCc2ccccc2)c1F` (stereo not given), for which the binding response (% of control) is 103%.

Take `CN(C)C(=O)Oc1ccc2c(c1)O/C(=C\c1ccccc1)C2=O`: the binding response (% of control) is 102%.

Take `CN1CCN(C(=S)SCC(=O)Nc2ccc(Cl)cc2C(=O)c2ccccc2)CC1`: the binding response (% of control) was 108%.

For the compound `CN(C)CC1Oc2ccccc2OC1(O)c1ccccc1` (stereo not given), the binding response (% of control) is 106%.

`O=C(Cc1ccccc1[N+](=O)[O-])N1CCN(Cc2ccc3c(c2)OCO3)CC1`: the binding response (% of control) was 46% [inhibitor] (active).

On to `COC(=O)C1=C(c2cc3ccccc3o2)C[C@@H]2CC[C@H]1N2C(=O)NC1CCCCC1`, for which the binding response (% of control) is 103%.

On to `CC[C@H]1CC2CN3CCc4c([nH]c5ccccc45)C(C(=O)OC)(C2)C13` (stereo not given in full), for which the binding response (% of control) was 99%.

Consider `COC(=O)C1=C(c2cc3ccccc3s2)C[C@@H]2CC[C@H]1N2C(=O)NC(C)C`, for which the binding response (% of control) is 108%.

With `Cc1cc(=O)oc2c(C)c(OCC(=O)N3CCN(Cc4ccc5c(c4)OCO5)CC3)ccc12`, the binding response (% of control) is 106%.

Consider `COc1ccc(C(=O)C2CCCN(Cc3ccc(C)s3)C2)cc1OC` (stereo not given), for which the binding response (% of control) is 103%.

`COC(=O)C1=C(c2cc3ccccc3s2)C[C@@H]2CC[C@H]1N2C(=O)NCCO`: the binding response (% of control) was 107%.

Regarding `COc1cccc(C(=O)N2C[C@H]3C[C@@H](C2)c2cccc(=O)n2C3)c1`, the binding response (% of control) is 98%.

`CN(C)CC1CCCCC1OC(=O)c1ccc(Cl)c(Cl)c1` (stereo not given): the binding response (% of control) was 135% (active).

Regarding `COc1ccc2c(c1O)-c1cccc3c1[C@@H](C2)N(C)CC3`, the binding response (% of control) is 95%.

In the case of `Cc1ccsc1C(=O)C1CCCN(Cc2ccc(O)cc2)C1` (stereo not given), the binding response (% of control) was 96%.

As to `COc1ccc2[nH]c3c(c2c1)CCN[C@H]3C`, the binding response (% of control) was 105%.

`COc1ccc2c(c1)[C@]13CCCCC1C(C2)N(C)CC3` (stereo not given in full): the binding response (% of control) is 100%.

Regarding `COC(=O)C1=C(c2cc3ccccc3s2)C[C@@H]2CC[C@H]1N2C(=O)NCc1cccc2ccccc12`, the binding response (% of control) is 105%.

Turning to `Cc1ccc(CN2CCCC(C(=O)c3ccc4c(c3)OCO4)C2)cc1C` (stereo not given), the binding response (% of control) was 49% [inhibitor] (active).

On to `COc1ccc(-c2nn(CCC#N)cc2C(=O)Nc2ccc(C(C)=O)cc2)cc1`, for which the binding response (% of control) was 111%.

`CCCn1c(C(=O)c2ccccc2OC)nc2ccccc21`: the binding response (% of control) is 98%.

With `COc1cccc(OC)c1C(=O)NC(=S)N1C[C@H]2C[C@H](C1)c1cccc(=O)n1C2`, the binding response (% of control) is 103%.
